A selection: hits, their analogues and other compounds. The true share with any hit is near 1.8%.
pAkt inh: inhibitors of Akt phosphorylation. Neuro2A IGF-stimulated pAkt S473 HTRF, 20 min; stronger effect = lower value. activity change, % for hits at 50 µM. hit rate 0.32% among 360,000. AID 651550; in the data active means activity change below about -80%; inconclusive means mostly about -51% to -80%
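Neuro2A cells in DMEM with 0.5% FBS, overnight at 37 deg C, given compound at single 50 µM final, then IGF (6 nM final) for 20 min at 37 deg C. Lysed; phospho-Akt Ser473 by HTRF after 24 h, 665/615 ratio.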
MmCpn inh: inhibitors of Methanococcus maripaludis chaperonin TRiC (MmCpn); purified Mm-Cpn ATPase, ADP Transcreener TR-FRET; Potency, µM (titrated, usually from 76.9 µM), usual class: inhibitors; hit rate 0.031% among 330,000; AID 504842; further: nearly all actives have a fitted effect of over 80% in size
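Measured: ADP formation by purified Mm-CPN. Conditions: 25 nM protein, 10 uM ATP, Tris pH 7.4 with Mg2+, K+ and DTT, 37°C for 30 min. Detection: Transcreener HTRF after 30 min at room temperature.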
AT treatment: potential ataxia-telangiectasia treatments restoring KAP-1 phosphorylation. hit rate 0.19% among 320,000. F2112 A-T fibroblasts, KAP-1 phosphorylation AlphaLISA; neocarzinostatin DNA damage 30 min before lysis. Potency, µM (top dose mostly 57.5 µM), hits mostly activators. AID 485349; further: nearly all actives have a fitted effect of over 45% in size
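ATM-like activity read as KAP-1 phosphorylation via AlphaLISA donor/acceptor antibody pairs after lysis and 6 hr at 25C. Cells were ATM-null patient fibroblasts (F2112, hTERT), dosed 60 min, then exposed to the DSB inducer NCS for 30 min.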
CCT modulator: changes cytosolic chaperonin activity; purified chaperonin ATPase assay, HTRF ADP detection, 30 min; activity change, % (test concentration not listed), hits read low; hit rate 0.3% among 360,000; AID 651819; in the data active means activity change below about -30%
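ATPase activity: ADP formed was measured by HTRF Transcreener (665/615 nm ratio) after 30 min at 37 deg C with 10 uM ATP. Compounds screened at one 76 uM concentration against 40 or 20 nM TRiC in Tris pH 7.4/KCl/MgCl2/DTT buffer.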
BRCA1 expr act: BRCA1 expression activation | MCF7-BRCA1-FFLuc reporter, luminescence, 48 h; response scale: scaled: vehicle 0%, 10 µM genistein 100% | Potency, µM (series often up to 46.1 µM), most hits filed as activators | hit rate 1.1% among 380,000; further: nearly all actives have a fitted effect of over 80% in size
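Activators of BRCA1 expression were detected as increased firefly luciferase luminescence in engineered MCF7 cells after 48 h compound incubation. Signals were scaled to genistein 10 microM as full activation.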
A number is an active result. Unless noted, the call rests on the fitted dose curve; in most records, active means well fitted curve in the direction sought with a large enough effect; inconclusive means small, poorly fitted or top-dose-only effect, or another doubt; inactive means no such curve, though single readings can be large; an effect the other way counts as inactive or inconclusive.

`CCOC(=O)Cc1csc(NC(=O)c2cnc3sc(C)cn3c2=O)n1` gave pAkt inh inactive, MmCpn inh inconclusive, AT treatment inactive, CCT modulator inactive and BRCA1 expr act 11µM.
For COC(c1ccccc1)c1nnc(CCC(=O)N(C)Cc2cccc(-n3cccn3)c2)o1 (stereo not given) the results were pAkt inh inactive, MmCpn inh inactive, AT treatment inactive, CCT modulator inactive and BRCA1 expr act 12.6µM.
For Fc1ccccc1CSCc1nc2ccccc2[nH]1 the results were pAkt inh inactive, MmCpn inh inactive, AT treatment inactive, CCT modulator inactive and BRCA1 expr act 5.6µM.
COc1ccc2nc(C)cc(Nc3ccc(C(=O)O)cc3)c2c1 was read as pAkt inh inactive, MmCpn inh inactive, AT treatment 10µM, CCT modulator inactive and BRCA1 expr act inactive.
O=C(Nc1ccccc1F)c1ccc2nc(N3C(=O)CCC3=O)sc2c1 was read as pAkt inh -120%, MmCpn inh inactive, AT treatment inactive, CCT modulator inactive and BRCA1 expr act inactive.
For CCOCc1nnc(NC(=O)c2ccco2)s1 the results were pAkt inh -123%, MmCpn inh inactive, AT treatment inactive, CCT modulator inactive and BRCA1 expr act inactive.
O=C(COc1ccc2ccccc2c1)Nc1nc2ccccc2[nH]1 was read as pAkt inh inactive, MmCpn inh inactive, AT treatment inactive, CCT modulator inactive and BRCA1 expr act inactive.
CCOc1cc(C)nc(N2CCCC(C(=O)NCc3ccccc3F)C2)n1 (stereo not given) was read as pAkt inh inactive, MmCpn inh inactive, AT treatment inactive, CCT modulator -41 and BRCA1 expr act inactive.
`O=C(NCCCN1CCCC1=O)C1CCN(S(=O)(=O)c2ccc(Cl)cc2)CC1` gave pAkt inh inactive, MmCpn inh inactive, AT treatment inactive, CCT modulator inactive and BRCA1 expr act inactive.
For CN(C)CCNCc1ccc(OC2CCCC2)cc1 the results were pAkt inh -114%, MmCpn inh inactive, AT treatment inactive, CCT modulator inactive and BRCA1 expr act inactive.
Screening CCC(C)NC(=O)c1cn(CCOC)c(=O)c2c1c1ccccc1n2C (stereo not given) returned pAkt inh inactive, MmCpn inh inactive, AT treatment 8.9µM, CCT modulator inactive and BRCA1 expr act inactive.
Oc1cccc(NC(=S)N=Nc2c(O)[nH]c3ccccc23)c1 was read as pAkt inh inactive, MmCpn inh inactive, AT treatment 1.26µM, CCT modulator inactive and BRCA1 expr act inactive.
For CC(=NNc1ccc([N+](=O)[O-])cn1)c1ccccc1 the results were pAkt inh inactive, CCT modulator inactive and BRCA1 expr act 10µM.
COc1ccc(OC)c(NC(=O)CN2C(=O)C3(OCCCO3)c3ccccc32)c1 was read as pAkt inh inactive, MmCpn inh inactive, AT treatment inactive, CCT modulator inactive and BRCA1 expr act inactive.
`CC1=C2C(CCS2(=O)=O)CC2(C1)C(=O)OC(C)(C)OC2=O` (stereo not given) gave pAkt inh -82.5%, MmCpn inh inactive, AT treatment inactive, CCT modulator inactive and BRCA1 expr act inactive.
CSc1nc(C)c2c(n1)N(c1ccc(F)cc1)CC2 was read as pAkt inh -111%, MmCpn inh inactive, AT treatment inactive, CCT modulator inactive and BRCA1 expr act inactive.
For COc1ccc(N=c2nc(-c3ccccc3)n(-c3ccc(C)cc3)s2)cc1 the results were BRCA1 expr act inactive.
CCN(CC(=O)Nc1ccc2c(c1)OCCO2)C(=O)c1ccc(Cl)cc1Cl was read as pAkt inh inactive, MmCpn inh inactive, AT treatment inactive, CCT modulator inactive and BRCA1 expr act 1.8µM.
O=C(CC1CCCC1)Nc1nc2ccccc2[nH]1 was read as pAkt inh inactive, MmCpn inh inactive, AT treatment inactive, CCT modulator inactive and BRCA1 expr act 3.2µM.
For Cc1cccc2cc(C#N)c(SCC(=O)N3CC(=O)Nc4ccccc43)nc12 the results were pAkt inh inconclusive, MmCpn inh inconclusive, AT treatment inactive, CCT modulator -45 and BRCA1 expr act inactive.
For Cc1ccc(C(=O)Nn2cnc3ccccc3c2=O)cc1C the results were pAkt inh inactive, MmCpn inh inactive, AT treatment inactive, CCT modulator inactive and BRCA1 expr act 8.9µM.
O=C(O)c1ccc(-c2ccc(-c3ccccc3)cc2)s1 was read as MmCpn inh inactive and AT treatment inactive.
COc1ccc(-c2ccc3nccn3c2)cc1 was read as pAkt inh inactive, CCT modulator inactive and BRCA1 expr act inactive.
`COc1ccc(CN(Cc2ccccc2)C(=O)Nc2ccccc2)cc1COc1ccc(NC(C)=O)cc1` gave BRCA1 expr act inactive.
O=[N+]([O-])c1ccc(NN=C(c2ccccc2)c2ccccc2)nc1 was read as pAkt inh inactive, CCT modulator inactive and BRCA1 expr act inactive.
For COc1cc2nc(N3CCOCC3)nc(NC3CC3)c2cc1OC the results were BRCA1 expr act inactive.
COc1ccc(/C=C/c2c(-c3ccc(OC)cc3)oc(=O)c3cc(OC)c(OC)cc23)cc1 was read as pAkt inh inactive, MmCpn inh inactive, AT treatment inactive, CCT modulator inactive and BRCA1 expr act inactive.
For O=C(Nc1ccc(Cl)c(Cl)c1)c1ccccc1 the results were pAkt inh inactive, MmCpn inh inactive, AT treatment inactive, CCT modulator -49.8 and BRCA1 expr act inactive.
`CCn1cnc2sc(C(=O)Oc3ccc(Br)cc3)c(C)c2c1=O` gave pAkt inh inactive, MmCpn inh inactive, AT treatment inactive, CCT modulator inactive and BRCA1 expr act inconclusive.
For CCOC(=O)c1sc(-c2ccccc2)cc1N the results were pAkt inh inactive, MmCpn inh inactive, AT treatment inactive, CCT modulator inactive and BRCA1 expr act 13µM.
For COc1ccc(-c2cc(C(=O)Nc3cccc(C(C)=O)c3)no2)cc1 the results were pAkt inh inactive, MmCpn inh inactive, CCT modulator inactive and BRCA1 expr act inactive.
For CC12CCC(C(=O)NNc3ccc([N+](=O)[O-])cc3)(OC1=O)C2(C)C (stereo not given) the results were pAkt inh inactive, MmCpn inh inactive, AT treatment 10µM, CCT modulator inactive and BRCA1 expr act inactive.
For C=C1C=C(C(F)F)n2ncc(C(=O)NCc3ccccc3OC)c2N1 the results were BRCA1 expr act inactive.
Screening COc1cccc(CN(C)C(=O)c2[nH]c(C)c(C(C)=O)c2C)c1OC returned pAkt inh inactive, MmCpn inh inactive, AT treatment inactive, CCT modulator inactive and BRCA1 expr act inactive.
For CSCc1ccc(C(=O)Nc2ccc(C(N)=O)cc2)cc1 the results were pAkt inh inactive, MmCpn inh inactive, AT treatment inactive, CCT modulator inactive and BRCA1 expr act 5.62µM.
Screening Cc1cc(OCC(=O)OCC(=O)NC2CCS(=O)(=O)C2)ccc1Cl (stereo not given) returned pAkt inh inactive, CCT modulator inactive and BRCA1 expr act inactive.

Assay outcomes: PubChem, National Center for Advancing Translational Sciences (NCATS)
